Laboratory results: PubChem BioAssay (EPA / NIEHS)
Records with an inconclusive call do not appear. Active and inactive are the calls of the source. How the source made its calls: active means hit-call score of the fitted dose curve at least 0.9, where 1 is the maximum; inconclusive means response in the unintended direction; inactive means score below 0.9.

Key:
[1] = TOX21_p53_BLA_p2_viability: Viability Assessment in the Tox21 HCT-116 p53 Agonism Beta-lactamase Assay, Phase 2 (AID 2283591);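 further: compound exposure lasted 16 h at 37 °C; actives lower the ATP signal meaning cytotoxicity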
Method in brief: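 HCT116 p53-bla cells, 4000/well, dosed after 5 h plating (217-fold dilution of DMSO stocks) and incubated 16 h at 37C. Viability taken as cellular ATP by CellTiter-Glo luminescence after 30 min RT; signal loss marks cytotoxicity.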

[2] = target: Cellular tumor antigen p53 (Homo sapiens) (UniProt P04637); experiment: TOX21_p53_BLA_p2_ratio: Tox21 HCT-116 p53 Agonism Beta-lactamase Assay, Ratio, Phase 2 (AID 2283592)
Method in brief: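 In this cell-based reporter format, HCT116 cells were dosed with chemicals delivered from DMSO by 217-fold dilution and incubated 16 h at 37C. Emission at 460 and 530 nm after 2 h CCF4-AM loading provided the ratio, fitted upward versus DMSO.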

[3] = target: Cellular tumor antigen p53 (Homo sapiens) (UniProt P04637); experiment: TOX21_p53_BLA_p3_ratio: Tox21 HCT-116 p53 Agonism Beta-lactamase Assay, Ratio, Phase 3 (AID 2283596)
Method in brief: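 HCT116 p53-bla cells (4000/well) given compound in DMSO (217-fold dilution) after 5 h, incubated 16 h at 37C. CCF4-AM substrate 2 h at room temperature; 460/530 nm emission ratio, gain fitted against DMSO.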

[4] = TOX21_p53_BLA_p4_viability: Viability Assessment in the Tox21 HCT-116 p53 Agonism Beta-lactamase Assay, Phase 4 (AID 2283597);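 further: hits lower the luminescence signal meaning cytotoxicity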
Method in brief: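 We seeded HCT116 p53 reporter cells at 4000/well and waited 5 h. We then added compounds in DMSO at a 217-fold dilution and incubated for 16 h. Viability was read as CellTiter-Glo luminescence after 30 min at RT.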

[5] = target: Cellular tumor antigen p53 (Homo sapiens) (UniProt P04637); experiment: TOX21_p53_BLA_p5_ratio: Tox21 HCT-116 p53 Agonism Beta-lactamase Assay, Ratio, Phase 5 (AID 2283599)
Method in brief: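 HCT-116 p53-bla cells (4000/well) plated 5 h, dosed with compound (217-fold DMSO dilution) for 16 h at 37 C; CCF4-AM substrate 2 h at room temperature. Activity is the 460/530 nm emission ratio (405 nm excitation), fitted in gain-of-signal direction versus DMSO.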

[6] = TOX21_p53_BLA_p5_viability: Viability Assessment in the Tox21 HCT-116 p53 Agonism Beta-lactamase Assay, Phase 5 (AID 2283600)
Method in brief: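 Compounds, pinned from DMSO at 217-fold dilution, were left on the cells for 16 h. The viability endpoint was ATP content measured by CellTiter-Glo luminescence, where falling signal reflects cytotoxicity.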

[7] = target: Cellular tumor antigen p53 (Homo sapiens) (UniProt P04637); experiment: TOX21_p53_BLA_p4_ratio: Tox21 HCT-116 p53 Agonism Beta-lactamase Assay, Ratio, Phase 4 (AID 2283601)
Method in brief: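 HCT-116 p53 beta-lactamase reporter cells (4000/well) preincubated 5 h, then compound (217-fold dilution of DMSO stock) for 16 h at 37C. CCF4-AM substrate added 2 h at room temperature; 460/530 nm emission ratio fitted upward versus DMSO.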

Measured: outcome

Cellular tumor antigen p53 (Homo sapiens), sequence (P04637 whole entry, looked up): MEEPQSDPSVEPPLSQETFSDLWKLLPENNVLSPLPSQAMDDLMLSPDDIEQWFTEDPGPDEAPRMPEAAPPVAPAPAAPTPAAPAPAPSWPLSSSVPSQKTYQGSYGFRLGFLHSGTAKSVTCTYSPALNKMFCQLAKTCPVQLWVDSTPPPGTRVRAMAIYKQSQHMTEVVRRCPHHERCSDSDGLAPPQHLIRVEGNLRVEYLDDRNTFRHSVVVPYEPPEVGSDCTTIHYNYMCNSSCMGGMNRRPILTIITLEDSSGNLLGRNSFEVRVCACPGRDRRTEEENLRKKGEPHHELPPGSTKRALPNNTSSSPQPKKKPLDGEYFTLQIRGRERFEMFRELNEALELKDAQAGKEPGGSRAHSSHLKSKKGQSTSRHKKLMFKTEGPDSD

CCOC(=O)NC(C)(C)Cc1ccc(Cl)cc1
inactive: all assays above

CCOc1ccc2c3c1O[C@H]1[C@@H](O)C=C[C@H]4[C@@H](C2)N(C)CC[C@@]341
inactive: [1] | [2] | [3] | [4]

Cc1ccc2c(C)cccc2c1
inactive: all assays above
